This passage reports growth results from PubChem BioAssay (NCI).

Common to all, as to test: NCI-60 one-dose screen, 48 h (100 = growth as untreated, 0 = no growth, -100 = all killed)
What all share (settings): 10 µM unless noted

For test [1], the system named is HCT-15 colon.
Test [2] relates to HT29 colon.
Test [3] has as its system SNB-75 CNS.
Test [4] deals with SNB-19 CNS.
The subject of test [5] is U251 CNS.
Test [6] relates to PC-3 prostate.
For test [7], the system named is SK-MEL-5 melanoma.
Test [8] concerns UACC-62 melanoma.
Test [9] deals with LOX IMVI melanoma.
Test [10] relates to SK-MEL-28 melanoma.
Test [11] has as its system SK-MEL-2 melanoma.
Test [12] concerns EKVX NSCLC.
Test [13] concerns SN12C renal.
For test [14], the system named is UO-31 renal.
Test [15] concerns TK-10 renal.
In test [16] the test system is ACHN renal.
In test [17] the test system is CAKI-1 renal.
Test [18] relates to A498 renal.
Test [19] has as its system CCRF-CEM leukemia.
Test [20] relates to MOLT-4 leukemia.

Compounds without any hit were thinned out: in the full panel of roughly 83,000, 20% have a hit.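 48-hour exposure, single concentration, 96-well plates; percent growth endpoint where 0 means no net growth. Active: below 10.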 Unmarked numbers belong to inactive results. Activity calls are given as the source filed them.

`CCSc1nnc(NC(=O)COc2ccc(Cl)cc2C)s1`: the growth was 102% in test [1]; 115% in test [2]; 110% in test [3]; 95.2% in test [4]; 99.4% in test [5]; 104% in test [6]. Moreover, the growth was 97.3% in [7]; 98.7% in test [8]; 93.8% in [9]; 114% in [10]; 48.6% in test [11]; 102% in test [12]. Further, the growth in [13] is 101%; in test [14], 46.2%; in test [15] it was 116%; in [16], 96.5%; in test [17], 85.8%; in test [18] it was 109%. Besides, the results for the growth in test [19] and in test [20] were 99.1% and 95.6%, respectively.

Take `O=[N+]([O-])c1c(S(=O)(=O)O)cc2cc(S(=O)(=O)O)ccc2c1[N+](=O)[O-]`: the growth is 101% in [1]; 103% in test [2]; 98.1% in [3]; 108% in test [4]; 100% in test [5]; 100% in test [6]. Also, the growth in test [7] was 100%; in test [8] it was 97%; in test [9], 94.3%; in [10], 103%; in test [11], 107%; in test [12] it was 101%. The growth in test [13] was 101%; in test [14] it was 76.5%; in [15], 93%; in test [16], 98.8%; in test [17] it was 93.8%; in test [18] it was 106%. Further, the growth is 107% in [19] and 93.8% in test [20].

Take `CCN(CC)CCSc1c2ccc(Cl)cc2nc2ccc(OC)cc12`: the growth in test [1] was 47.4%; in [2], 34.8%; in test [3] it was 110%; in [4] it was 92%; in [5], 93%; in test [6], 91.4%. For the same molecule, the growth in test [7] is 103%; in [8] it was 93.2%; in test [9] it was 36.7%; in [10] it was 113%; in test [11], 100%; in test [12] it was 97.1%. Also, the growth in [13] is 90.1%; in test [14], 88.5%; in test [15] it was 84.1%; in test [16], 87.6%; in [17], 91.3%; in test [18] it was 100%. The growth in [19] is 12.7%; in [20], 48.1%.

`C/C(=C\c1csc(C)n1)[C@@H]1C[C@@H]2O[C@]2(C)CCC[C@H](C)[C@H](O)[C@@H](C)C(=O)C(C)(C)[C@@H](O)CC(=O)N1`: the growth in [1] was -93.4% (active); in test [2], -10.4% (active); in [3], -19.4% (active); in test [4] it was -41.4% (active); in [5] it was -100% (active); in test [6] it was -63.9% (active). The growth in test [7] was -89.9% (active); in [8] it was -93.7% (active); in [9], -100% (active); in test [10], -43.3% (active); in test [11], -46.7% (active); in test [12], -25.6% (active). In addition, the growth in test [13] is -81.1% (active); in test [14] it was -85.7% (active); in test [15], -68% (active); in test [16], -100% (active); in test [17] it was -88.4% (active); in test [18], -28.7% (active). Also, the growth in test [19] is -80.7% (active); in test [20] it was -27.5% (active).

As for `C=C1C(=O)O[C@H]2[C@H]1CC/C(Cn1cc(-c3ccsc3)nn1)=C\CC[C@@]1(C)O[C@@H]21`, the growth in [1] was -77.5% (active); in [2], -68.5% (active); in test [3], 21.7%; in test [4], 59.8%; in test [5] it was 4.91% (active); in test [6], -20.4% (active). In addition, the growth was -42.1% (active) in test [7]; -55.7% (active) in test [8]; -94.3% (active) in [9]; -54% (active) in test [10]; -21.5% (active) in [11]; -80.3% (active) in test [12]. Also, the growth in test [13] was -18.3% (active); in [14], -91.5% (active); in test [15] it was -50.6% (active); in test [16], -90.5% (active); in test [17], -53.5% (active); in test [18] it was -4.99% (active). The values for the growth in test [19] and in test [20] were -24.7% (active) and -13.3% (active), respectively.

As for `O=c1oc2c([nH]c3ccc4ccccc4c32)c2ccccc12`, the growth in test [1] is 105%; in [2], 111%; in [3], 126%; in test [4] it was 108%; in test [5], 100%; in test [6], 97.7%. Moreover, the growth in [7] is 85.5%; in test [8], 93.8%; in test [9], 98.8%; in test [10], 134%; in test [11], 107%; in test [12], 85.4%. Moreover, the growth in [13] is 106%; in test [14], 128%; in [15], 127%; in test [16], 110%; in test [17] it was 109%; in test [18], 106%. Moreover, the growth was 97.6% in test [19] and 85.2% in test [20].

With `Cc1ccc2c(c1)C(C)Cc1c(ncnc1-n1cnc3ccccc31)N2C` (stereo not given), the growth was 12.3% in test [1]; 4.56% (active) in test [2]; -10.3% (active) in [3]; 34% in test [4]; 18.4% in test [5]; 21.9% in test [6]. Besides, the growth in [7] is 12.2%; in [8], 26%; in test [9], 34%; in test [10], 61.8%; in test [11] it was 38.6%; in [12], 40.1%. For the same molecule, the growth in test [13] is 37.5%; in [14] it was 40.1%; in test [15] it was 13.8%; in test [16], 35.4%; in test [17], 24.6%; in test [18], -16% (active). Further, the growth is 10% in [19] and 11.7% in [20].

In the case of `CCOC(=O)c1cc(/C(=N\O)c2cc(OC)c(OC)c(OC)c2)n2c(C)cccc12`, the growth in test [1] was 25.7%; in [2], 9.58% (active); in test [3], 9.5% (active); in test [4], 42.5%; in test [5], 26.2%; in test [6] it was 31.4%. Further, the growth was 14.5% in test [7]; 27% in [8]; 37.9% in [9]; 58.4% in test [10]; 21.8% in test [11]; 36.6% in test [12]. The growth in test [13] is 54.3%; in test [14] it was 54%; in [15] it was 21.2%; in test [16], 37.3%; in [17], 36%; in [18] it was -1.4% (active). Besides, the growth in test [19] was 22.5%; in test [20], 28.5%.
